PubChem BioAssay (EPA / NIEHS)
Results filed as inconclusive are left out. Active and inactive are the calls of the source. How the source made its calls, unless noted: active means hit-call score of the fitted dose curve at least 0.9, where 1 is the maximum; inactive means score below 0.9.

Assays:
[1] = VALA_TUBHUV_Agonist_CellCount: Viability Assessment in the VALA Sciences human Umbilical Vein Endothelial Tubule Formation (TUBHUV) Agonism Assay (AID 2284309; active means hit-call score of the fitted dose curve at least 0.9, where 1 is the maximum)
Procedure, shortened: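 Viability endpoint by fluorescent imaging of fixed nuclear/CD31-stained HUVEC–HDF co-cultures. Readout is cell count, fitted upward against 0.1% DMSO. Compound exposure was 72 h in 10 ng/ml VEGF, after 3-day co-culture priming.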

[2] = VALA_TUBIPS_Antagonist_TubuleLength: VALA Sciences human iPS-derived Endothelial Tubule Formation (TUBIPS) Antagonist Assay (AID 2284313; active means hit-call score of the fitted dose curve at least 0.9, where 1 is the maximum)
Procedure, shortened: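 Tubule length was quantified by high-content imaging of CD31- and nuclear-stained cells, with 0.1% DMSO as neutral and 100 uM suramin as inhibition control. Compounds were applied for 3 days, in 10 ng/ml VEGF, to cultures pre-grown 3 days.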

[3] = CCTE_Deisenroth_5AR_NBTE_donor: CCTE's 5alpha-reductase NanoBRET Target Engagement Assay […], Deisenroth Lab (AID 2284319); settings: actives raise or lower the signal
Procedure, shortened: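 Donor NanoLuc luminescence at 460-20 nm is the read-out, serving artifact detection. Transiently expressed SRD5A2-NanoLuc in HEK293T; 5 h total chemical exposure, testosterone tracer added for the final 2 h; fitting bidirectional relative to DMSO baseline.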

[4] = CCTE_Deisenroth_5AR_NBTE_acceptor: CCTE's 5alpha-reductase NanoBRET Target Engagement Assay - Autofluorescence Screen, Deisenroth Lab (AID 2284321); settings: actives raise or lower the signal;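 further: compound fluorescence in the acceptor channel under 460 nm excitation flags autofluorescence artifacts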
Procedure, shortened: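 HEK293T cell-based NanoBRET assay read 5 h after dosing; this acceptor channel serves as an autofluorescence artifact screen. Chemicals at nominal 100 uM were scanned in three independent runs (n=3), excitation 460 nm. Fitting was bidirectional versus DMSO baseline.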

SRD5A2 (gene 6716) = experiment: CCTE_Deisenroth_5AR_NBTE_ratio: CCTE's 5alpha-reductase NanoBRET Target Engagement Assay - Ratio, Deisenroth Lab (AID 2284322); settings: actives raise or lower the signal
Procedure, shortened: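 HEK293T cells transiently expressing an SRD5A2-NanoLuc fusion (20 h post-transfection) were exposed to test chemical (10 nM - 29.9 uM, 8 points) for 3 h, then testosterone tracer for a further 2 h. Acceptor/donor BRET ratio was fitted bidirectionally against DMSO baseline.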

[5] = VALA_MIGHUV2_CellCount: Viability Assessment in the VALA Sciences human Umbilical Vein Endothelial Cell Migration (MIGHUV) Assay, Area of Scratch Wound after Recovery (AID 2284314; active means hit-call score of the fitted dose curve at least 0.9, where 1 is the maximum)
Procedure, shortened: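 Viability read-out: Hoechst-stained nuclei counted by fluorescence imaging after a 24 h recovery period in fixed, scratched HUVEC plates. Compound was dosed within 30 min of scratching at six concentrations (triplicate); DMSO at 0.1 % served as baseline.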

[6] = VALA_MIGHUV2_WoundArea: VALA Sciences human Umbilical Vein Endothelial Cell Migration (MIGHUV) Assay, Area of Scratch Wound after Recovery (AID 2284316; active means hit-call score of the fitted dose curve at least 0.9, where 1 is the maximum)
Procedure, shortened: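 Wound-area endpoint read by fluorescence imaging of Hoechst-stained nuclei after a 24 h recovery period following scratch of HUVEC monolayers (9000 cells/well). Chemicals dosed within 30 min post-scratch, triplicate 6-point series, 0.1% DMSO vehicle; Cytochalasin D positive control.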

[7] = VALA_MIGHUV1_ScratchOnly_CellCount: Viability Assessment in the VALA Sciences human Umbilical Vein Endothelial Cell Migration (MIGHUV) Assay, Scratch Wound Inhibited Recovery (AID 2284327; active means hit-call score of the fitted dose curve at least 0.9, where 1 is the maximum)
Procedure, shortened: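 Hoechst-stained nuclei in the scratch wound were counted by high-content imaging after a 24 h recovery period. Scratched HUVEC monolayers received 6-point concentration series, triplicate, in 0.1% DMSO, fit against DMSO.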

[8] = TAMU_PeakParms_SingleDonor1434_Asystole: Texas A&M University (TAMU) 1.5-hr Human Induced Pluripotent Stem Cell (iPSC)-derived Cardiomyocytes Calcium (Ca+2) Flux Assay for Cardiotoxicity: Asystole (quiescence of beating) (AID 2284328; active means hit-call score of the fitted dose curve at least 0.9, where 1 is the maximum)
Procedure, shortened: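 Human iPSC-derived cardiomyocytes (donor 1434) were exposed to 0.2, 1, 10 and 100 uM compound in 0.5% DMSO for 90 min at 37C. Ca2+-dye fluorescence gave average peak frequency; POD is EC95, a 95% beat-rate drop versus DMSO.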

[9] = VALA_TUBHUV_Antagonist_CellCount: Viability Assessment in the VALA Sciences human Umbilical Vein Endothelial Tubule Formation (TUBHUV) Antagonism Assay (AID 2284310; active means hit-call score of the fitted dose curve at least 0.9, where 1 is the maximum)
Procedure, shortened: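 Read-out is imaged cell count after nuclear and CD31 staining, fitted against 0.1% DMSO vehicle. Compounds were added for 3 days, in 10 ng/ml VEGF assay medium, to HUVEC–HDF co-cultures pre-grown 3 days.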

IYD (gene 389434) = experiment: CCTE_GLTED_hIYD: CCTE's human Iodotyrosine Deiodinase (xIYD) Inhibition Assay, Great Lakes Toxicology and Ecology Division (GLTED) Lab (AID 2284317; active means hit-call score of the fitted dose curve at least 0.9, where 1 is the maximum;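 further: cell-free human IYD enzyme made in baculovirus insect cells; iodide freed from monoiodotyrosine measured by cerium arsenite color change at 420 nm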)
Procedure, shortened: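 Deiodination of MIT by insect-cell-produced human IYD is measured after a 3 h incubation with test chemical. Free iodide passes through a Dowex column and accelerates Sandell-Kolthoff Ce4+ reduction, read at 420 nm; run in triplicate.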

[10] = IUF_NPC2-5_cytotoxicity_72hr: Cytotoxicity Assessment at 72 hours in the Leibniz Research Institute for Environmental Medicine (IUF) Neural Progenitor Cell Migration and Differentiation Assay for Cytotoxicity (NPC2-5) (AID 2284306; active means hit-call score of the fitted dose curve at least 0.9, where 1 is the maximum;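 further: LDH release into supernatant measured by resorufin fluorescence marking membrane damage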)
Procedure, shortened: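 Primary human neural progenitor spheres migrate and differentiate on laminin. Compound is present from the start of differentiation, with DMSO kept at or below 0.1%. At 72 h, supernatant LDH is quantified fluorometrically, with values fitted in the positive direction.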

[11] = IUF_NPC2-5_cytotoxicity_120hr: Cytotoxicity Assessment at 120 hours in the Leibniz Research Institute for Environmental Medicine (IUF) Neural Progenitor Cell Migration and Differentiation Assay (NPC2-5) (AID 2284307; active means hit-call score of the fitted dose curve at least 0.9, where 1 is the maximum)
Procedure, shortened: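 Human fetal neural progenitor spheres (0.3 mm, GW 16-19 cortex) were plated on poly-D-lysine/laminin in N2 differentiation medium and exposed for 120 h, with half-medium refresh at day 3. LDH release into supernatant was read by resorufin fluorescence.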

[12] = IUF_NPC2-5_cell_number_120hr: Cell Number Assessment at 120 hours in the Leibniz Research Institute for Environmental Medicine (IUF) Neural Progenitor Cell Migration and Differentiation Assay (NPC2-5) (AID 2284308);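 further: count of Hoechst-stained nuclei in migration zone around plated human neural progenitor spheres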
Procedure, shortened: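 Primary human fetal neural progenitor spheres (GW 16-19, 0.3 mm) plated on poly-D-lysine/laminin in N2 differentiation medium, exposed from day 0 for 120 h with half-medium refresh at day 3; Hoechst-positive nuclei counted in migration area versus DMSO control.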

[13] = IUF_NPC2-5_viability_120hr: Viability Assessment at 120 hours in the Leibniz Research Institute for Environmental Medicine (IUF) Neural Progenitor Cell Migration and Differentiation Assay (NPC2-5) (AID 2284312)
Procedure, shortened: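 Human fetal (GW 16-19) neural progenitor spheres of 0.3 mm were plated on poly-D-lysine/laminin in N2 differentiation medium and exposed from day 0 for 120 h, with half-medium refresh at day 3. Viability was read as alamar blue resazurin-to-resorufin fluorescence against DMSO.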

[14] = CCTE_Mundy_HCI_iCellGluta_NOG_NeuriteLength: CCTE's Neurite Outgrowth Assay in iCellGluta cells for Neurite Length, Mundy Lab (AID 2284318; active means hit-call score of the fitted dose curve at least 0.9, where 1 is the maximum)
Procedure, shortened: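 Automated high-content imaging of betaIII-tubulin (Alexa Fluor-488) and Hoechst-stained cells gave neurite length, normalized to the DMSO baseline.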

[15] = system: Brachyury (BRA) Protein Expression, Deisenroth Lab, TBXT (gene 6862); experiment: CCTE_Deisenroth_DEVTOX-GLR_legacy_Bra: (Legacy) CCTE's DevTox GLR-Endo Assay Evaluation of Brachyury (BRA) Protein Expression, Deisenroth Lab (AID 2284329)
Procedure, shortened: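 High-content imaging of fixed RUES2-GLR cells after a 48-hour differentiation with two compound exposures yields percent cells whose Bra signal exceeds pluripotent control median by 5x BMAD; values are baseline-corrected to DMSO.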

[16] = CCTE_Deisenroth_DEVTOX-GLR_legacy_CellCount: (Legacy) Viability Assessment in CCTE's DevTox GLR-Endo Assay, Deisenroth Lab (AID 2284331); settings: actives raise or lower the signal
Procedure, shortened: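 Nuclei count by fluorescence high-content imaging (5 fields/well) after 48 h differentiation of RUES2-GLR cells. Two exposures, 24 h apart; 1 nM - 200 uM series; n=4. Bidirectional fit vs DMSO.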

[17] = VALA_TUBIPS_Agonist_TubuleLength: VALA Sciences human iPS-derived Endothelial Tubule Formation (TUBIPS) Agonism Assay (AID 2284311; active means hit-call score of the fitted dose curve at least 0.9, where 1 is the maximum)
Procedure, shortened: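 Agonist-mode readout is the gain in imaged tubule length versus DMSO baseline. It was measured by fluorescence high-content imaging 72 h after dosing human iPSC-derived endothelial cells.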

[18] = VALA_TUBHUV_Antagonist_TubuleLength: VALA Sciences human Umbilical Vein Endothelial Tubule Formation (TUBHUV) Antagonism Assay (AID 2284325; active means hit-call score of the fitted dose curve at least 0.9, where 1 is the maximum)
Procedure, shortened: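 Tubule length was imaged via CD31 immunofluorescence after a further 3-day compound exposure in 10 ng/ml VEGF, following 3-day pre-culture of HUVEC with HDF at 1:3. Vehicle 0.1% DMSO; suramin (100 uM) inhibition control.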

## O=c1c(O)c(-c2ccc(O)c(O)c2)oc2cc(O)cc(O)c12
[1]
  outcome: inactive
[2]
  outcome: inactive
[3]
  AC50: 26.7 µM (active)
[4]
  AC50: 23.3 µM (active)
SRD5A2 (gene 6716)
  outcome: inactive

## Oc1ccc2ccccc2c1N=Nc1ccccc1
[1]
  outcome: inactive
[5]
  outcome: inactive
[6]
  outcome: inactive
[3]
  outcome: inactive
[4]
  outcome: inactive
SRD5A2 (gene 6716)
  outcome: inactive
[7]
  outcome: inactive

## COc1ccc(C)cc1N
[3]
  outcome: inactive
[4]
  outcome: inactive
SRD5A2 (gene 6716)
  outcome: inactive

## CC=Cc1ccc(O)c(OC)c1
[3]
  outcome: inactive
[4]
  outcome: inactive
SRD5A2 (gene 6716)
  outcome: inactive

## C1CCC(SSC2CCCCC2)CC1
[3]
  outcome: inactive
[4]
  outcome: inactive
SRD5A2 (gene 6716)
  outcome: inactive

## CCOc1ccc2c(c1)C(C)=CC(C)(C)N2
[8]
  outcome: inactive

## O=C(O)CCCCC(=O)O
[8]
  outcome: inactive

## Cc1cc(NC(=O)C(=O)O)cc(C)c1Oc1ccc(O)c2c1CCC2
[1]
  AC50: 91.7 µM (active)
[9]
  AC50: 81.2 µM (active)
[2]
  outcome: inactive

## CCCCCCCCCCC
[3]
  outcome: inactive
[4]
  outcome: inactive
SRD5A2 (gene 6716)
  outcome: inactive

## COc1cc(S(=O)(=O)O)c(C)cc1N=Nc1c(O)ccc2cc(S(=O)(=O)O)ccc12
IYD (gene 389434)
  AC50: 154 µM (active)
[3]
  AC50: 24.8 µM (active)
[4]
  outcome: inactive
SRD5A2 (gene 6716)
  AC50: 60.2 µM (active)

## C[Si]1(C)O[Si](C)(C)O[Si](C)(C)O[Si](C)(C)O1
[10]
  outcome: inactive
[11]
  outcome: inactive
[12]
  outcome: inactive
[13]
  outcome: inactive
[14]
  outcome: inactive

## COc1ccc2c(c1)c(CC(=O)O)c(C)n2C(=O)c1ccc(Cl)cc1
[15]
  AC50: 5.9 µM (active)
[16]
  AC50: 10.2 µM (active)

## CCCCOC(=O)CCCCCCCCC(=O)OCCCC
[3]
  outcome: inactive
[4]
  outcome: inactive
SRD5A2 (gene 6716)
  outcome: inactive

## COc1cc(-c2nc(NC(=O)c3cc4cc(C)cc(C)c4n3CC(=O)O)sc2CCC2CCCCC2)c(OC)cc1Cl
[3]
  outcome: inactive
[4]
  outcome: inactive
SRD5A2 (gene 6716)
  AC50: 26.3 µM (active)

## O=c1[nH]cc(F)c(=O)[nH]1
[8]
  outcome: inactive
[15]
  AC50: 16.5 µM (active)
[16]
  AC50: 5.95 µM (active)

## CC(=O)Oc1ccccc1C(=O)O
[10]
  outcome: inactive
[11]
  outcome: inactive
[12]
  outcome: inactive
[13]
  outcome: inactive
[14]
  outcome: inactive
[8]
  outcome: inactive
[16]
  outcome: inactive

## COc1cccc2c1C(=O)c1c(O)c3c(c(O)c1C2=O)C[C@@](O)(C(=O)CO)C[C@@H]3O[C@H]1C[C@H](N)[C@H](O)[C@H](C)O1
[15]
  AC50: 7.41 µM (active)
[16]
  AC50: 0.00843 µM (active)

## OC[C@@H](O)[C@@H](O)[C@H](O)[C@H](O)CO
[10]
  outcome: inactive
[11]
  outcome: inactive
[12]
  outcome: inactive
[1]
  outcome: inactive
[17]
  outcome: inactive
[13]
  outcome: inactive
[2]
  outcome: inactive
[5]
  outcome: inactive
[6]
  outcome: inactive
[3]
  outcome: inactive
[4]
  outcome: inactive
SRD5A2 (gene 6716)
  outcome: inactive

## CCCc1cc(=O)[nH]c(=S)[nH]1
[1]
  outcome: inactive
[2]
  outcome: inactive
[18]
  outcome: inactive
[8]
  outcome: inactive
[15]
  outcome: inactive
[16]
  outcome: inactive

## COC(=O)c1ccc(O)cc1
[1]
  outcome: inactive
[9]
  outcome: inactive
[2]
  outcome: inactive
[18]
  outcome: inactive
[8]
  outcome: inactive

## CCCCC(CC)COC(=O)CC(C(=O)OCC(CC)CCCC)S(=O)(=O)O (stereo not drawn)
[1]
  AC50: 7.22 µM (active)
[17]
  outcome: inactive
[2]
  outcome: inactive
[5]
  AC50: 50 µM (active)
[6]
  outcome: inactive
IYD (gene 389434)
  AC50: 41.5 µM (active)
[3]
  AC50: 62.2 µM (active)
SRD5A2 (gene 6716)
  AC50: 75.3 µM (active)
[18]
  AC50: 73 µM (active)
[7]
  AC50: 78.2 µM (active)

## CC1=C(/C=C/C(C)=C/C=C/C(C)=C/CO)C(C)(C)CCC1
[15]
  AC50: 67.5 µM (active)
[16]
  AC50: 34.6 µM (active)
